Test results published in the supplement of paper PMC10849652.
The full data set covers some 8,800 targets. This sample favours those with a hit. About 0.5% of all pairs of compound and target were hits.

Columns and labels:
Test in all cases: log2 fold change, soluble protein after heating vs DMSO (PISA); higher = thermal stabilisation; K562 lysate, 10 uM; active = over 0.2 and 3.5 SD of the protein, either way, in both replicates (recomputed)
[1] = compound: C1=CC=C(C=C1)[C@H](COC2=CC3=C(C=C2)NC(=O)N3)NC(=O)C4=CC=CN(C4=O)CC5=CC(=C(C=C5)F)F
Summary of the method: (§1)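 K562 pellets were dounce-homogenised in PBS pH 7.4 containing 1 mM MgCl2, and the crude extract, at 1 mg/mL protein, was exposed to 10 μM compound for 30 min. Aliquots were heated for 3 min across 48°C-58°C, pooled, brought to 0.5% NP-40 at 4°C and spun at 21,000xg for 90 min, with the supernatant taken as soluble protein. TMTpro 16plex LC-MS/MS with equalised channel sums quantified that protein. Values are log-two fold changes in thermal stability relative to solvent controls, taken from duplicates.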

[2] = compound: CC1=C(SC2=C1C(=N[C@H](C3=NN=C(N32)C)CC(=O)N)C4=CC=C(C=C4)Cl)C
Summary of the method: as §1

[3] = compound: CC1=C2C(=CC=C1)N=C(N(C2=O)C3=CC=CC=C3C)CN4C=NC5=C(N=CN=C54)N
Summary of the method: as §1

[4] = compound: Cc1sc2c(c1C)C(c1ccc(Cl)cc1)=N[C@@H](CC(=O)OC(C)(C)C)c1nnc(C)n1-2
Summary of the method: as §1

[5] = compound: c1ccc([C@@H]2C[C@H]2NC2CCNCC2)cc1
Summary of the method: as §1

Measured: log2 fold change

UBXN10 (UniProt Q96LJ8)
inactive: [1] -0.032 | [2] 0.048 | [3] 0.056 | [4] 0.095 | [5] 0.022

TRIP12 isoform 2 (UniProt Q14669)
inactive: [1] -0.043 | [2] 0.07 | [3] -0.018 | [4] 0 | [5] 0.062

TUBB2A (UniProt Q13885)
UniProt Q13885, sequence (Q13885 whole entry, looked up): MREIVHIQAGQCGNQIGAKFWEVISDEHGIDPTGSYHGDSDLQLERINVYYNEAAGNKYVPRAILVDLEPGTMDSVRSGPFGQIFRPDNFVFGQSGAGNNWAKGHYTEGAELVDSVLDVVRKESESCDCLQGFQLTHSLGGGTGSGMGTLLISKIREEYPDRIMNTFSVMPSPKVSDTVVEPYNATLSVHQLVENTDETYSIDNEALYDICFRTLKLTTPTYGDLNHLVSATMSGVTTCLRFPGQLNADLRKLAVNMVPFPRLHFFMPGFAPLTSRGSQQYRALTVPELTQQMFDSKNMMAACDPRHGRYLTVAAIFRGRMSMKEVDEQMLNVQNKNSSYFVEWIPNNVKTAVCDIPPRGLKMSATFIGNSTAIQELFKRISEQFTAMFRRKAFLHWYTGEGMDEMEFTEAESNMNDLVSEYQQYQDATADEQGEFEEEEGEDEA
inactive: [1] 0.017 | [2] 0.01 | [3] 0 | [4] 0.003 | [5] -0.015

TUBE1 (UniProt Q9UJT0)
inactive: [1] -0.019 | [2] 0.003 | [3] 0.019 | [4] -0.064 | [5] 0.107

TK1 (UniProt K7ERV3)
inactive: [1] -0.044 | [2] 0.007 | [3] -0.017 | [4] -0.002 | [5] -0.037

TMPO isoform 2 (UniProt P42167)
UniProt P42167, sequence (P42167 whole entry, looked up): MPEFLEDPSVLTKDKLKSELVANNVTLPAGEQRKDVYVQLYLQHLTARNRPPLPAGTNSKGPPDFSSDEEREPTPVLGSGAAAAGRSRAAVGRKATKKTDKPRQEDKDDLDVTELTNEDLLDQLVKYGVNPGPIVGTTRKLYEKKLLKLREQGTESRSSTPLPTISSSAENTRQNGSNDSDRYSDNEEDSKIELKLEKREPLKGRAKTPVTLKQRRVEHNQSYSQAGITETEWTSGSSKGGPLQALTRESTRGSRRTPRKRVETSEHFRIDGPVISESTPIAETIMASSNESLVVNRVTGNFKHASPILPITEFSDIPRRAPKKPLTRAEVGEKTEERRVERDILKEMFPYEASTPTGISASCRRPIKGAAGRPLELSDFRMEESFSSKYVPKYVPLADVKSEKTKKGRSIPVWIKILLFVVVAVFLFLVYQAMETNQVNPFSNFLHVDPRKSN
inactive: [1] 0.11 | [2] 0.088 | [3] 0.033 | [4] -0.069

UBE3B (UniProt Q7Z3V4)
inactive: [1] -0.085 | [2] -0.144 | [3] -0.047 | [4] -0.045 | [5] 0.078

TUBB1 (UniProt Q9H4B7)
UniProt Q9H4B7, sequence (Q9H4B7 whole entry, looked up): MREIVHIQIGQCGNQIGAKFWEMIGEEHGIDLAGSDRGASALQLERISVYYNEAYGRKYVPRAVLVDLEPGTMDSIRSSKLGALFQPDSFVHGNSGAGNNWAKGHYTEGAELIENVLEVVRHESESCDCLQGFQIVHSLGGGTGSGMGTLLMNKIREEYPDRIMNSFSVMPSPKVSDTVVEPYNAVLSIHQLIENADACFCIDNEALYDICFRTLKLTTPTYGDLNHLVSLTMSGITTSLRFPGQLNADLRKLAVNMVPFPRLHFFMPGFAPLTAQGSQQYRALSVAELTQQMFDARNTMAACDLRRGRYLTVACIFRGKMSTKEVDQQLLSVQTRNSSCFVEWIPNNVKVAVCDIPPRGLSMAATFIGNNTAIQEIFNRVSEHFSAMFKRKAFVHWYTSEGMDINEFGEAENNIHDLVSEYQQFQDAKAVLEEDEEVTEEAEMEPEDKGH
inactive: [1] -0.005 | [2] 0.019 | [3] 0.008 | [4] 0.063 | [5] 0.087

TRMT2A (UniProt Q8IZ69)
inactive: [1] 0.003 | [2] 0.02 | [3] 0.003 | [4] 0.02 | [5] 0.027

UFSP2 (UniProt Q9NUQ7)
inactive: [1] 0.059 | [2] 0 | [3] 0.057 | [4] -0.04 | [5] 0.022

TMEM14C (UniProt Q9P0S9)
inactive: [1] -0.131 | [2] -0.031 | [3] 0.14 | [4] -0.015

TBC1D23 (UniProt Q9NUY8)
inactive: [1] 0.007 | [2] 0.01 | [3] -0.017 | [4] 0.016 | [5] -0.024

TJP1 isoform 2 (UniProt Q07157)
UniProt Q07157, sequence (Q07157 whole entry, looked up): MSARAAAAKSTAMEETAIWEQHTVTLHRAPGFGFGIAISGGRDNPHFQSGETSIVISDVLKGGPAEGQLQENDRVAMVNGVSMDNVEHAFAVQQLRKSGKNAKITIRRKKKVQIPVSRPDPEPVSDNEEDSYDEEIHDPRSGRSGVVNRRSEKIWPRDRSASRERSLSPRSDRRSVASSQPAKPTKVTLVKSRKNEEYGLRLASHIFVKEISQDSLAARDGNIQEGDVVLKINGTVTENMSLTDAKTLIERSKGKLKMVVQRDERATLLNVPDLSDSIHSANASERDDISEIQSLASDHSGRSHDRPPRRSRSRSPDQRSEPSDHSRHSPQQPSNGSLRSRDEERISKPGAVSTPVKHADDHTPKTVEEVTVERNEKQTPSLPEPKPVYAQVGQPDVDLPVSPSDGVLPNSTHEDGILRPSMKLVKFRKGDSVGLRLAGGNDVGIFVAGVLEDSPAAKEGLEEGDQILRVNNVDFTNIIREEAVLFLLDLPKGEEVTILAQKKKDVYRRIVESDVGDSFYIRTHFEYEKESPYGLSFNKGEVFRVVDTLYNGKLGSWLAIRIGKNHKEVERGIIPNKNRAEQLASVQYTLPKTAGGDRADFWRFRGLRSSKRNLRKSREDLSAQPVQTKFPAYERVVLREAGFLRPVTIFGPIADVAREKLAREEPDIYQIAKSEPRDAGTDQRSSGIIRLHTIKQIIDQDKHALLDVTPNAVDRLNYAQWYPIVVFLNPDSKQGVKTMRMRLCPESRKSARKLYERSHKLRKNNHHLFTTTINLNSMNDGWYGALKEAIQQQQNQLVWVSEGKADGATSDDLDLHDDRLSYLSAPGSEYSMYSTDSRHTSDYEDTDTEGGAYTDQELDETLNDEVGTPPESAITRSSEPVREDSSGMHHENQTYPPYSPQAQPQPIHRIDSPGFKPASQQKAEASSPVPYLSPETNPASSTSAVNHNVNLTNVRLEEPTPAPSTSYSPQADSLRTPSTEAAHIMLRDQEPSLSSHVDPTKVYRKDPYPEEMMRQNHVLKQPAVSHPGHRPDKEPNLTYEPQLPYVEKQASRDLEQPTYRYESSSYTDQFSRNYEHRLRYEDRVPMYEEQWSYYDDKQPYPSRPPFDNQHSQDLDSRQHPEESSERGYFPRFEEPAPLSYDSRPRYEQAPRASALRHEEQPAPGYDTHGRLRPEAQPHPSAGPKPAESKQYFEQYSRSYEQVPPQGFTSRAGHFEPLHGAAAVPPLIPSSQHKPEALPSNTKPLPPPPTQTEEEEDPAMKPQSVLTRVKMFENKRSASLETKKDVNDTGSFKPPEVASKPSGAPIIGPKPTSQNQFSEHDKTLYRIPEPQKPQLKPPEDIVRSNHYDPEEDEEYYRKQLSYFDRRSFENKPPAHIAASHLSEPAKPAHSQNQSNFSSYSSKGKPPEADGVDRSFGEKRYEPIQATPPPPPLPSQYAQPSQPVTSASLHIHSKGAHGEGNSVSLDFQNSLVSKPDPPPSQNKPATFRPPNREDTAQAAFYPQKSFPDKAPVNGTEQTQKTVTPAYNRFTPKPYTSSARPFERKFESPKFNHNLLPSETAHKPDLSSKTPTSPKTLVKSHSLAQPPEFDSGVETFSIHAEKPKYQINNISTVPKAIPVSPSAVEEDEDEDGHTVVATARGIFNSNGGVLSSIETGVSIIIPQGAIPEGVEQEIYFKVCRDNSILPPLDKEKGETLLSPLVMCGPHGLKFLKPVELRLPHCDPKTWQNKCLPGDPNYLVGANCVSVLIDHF
inactive: [1] 0.048 | [2] 0.02 | [3] 0 | [4] 0.061 | [5] -0.009

TBL3 (UniProt Q12788)
inactive: [1] 0.024 | [2] 0.003 | [3] -0.014 | [4] -0.014 | [5] 0.014

UCHL5 (UniProt Q5LJA9)
inactive: [1] 0.002 | [2] -0.059 | [3] -0.022 | [4] -0.251 | [5] 0.133

TPM4 (UniProt P67936)
inactive: [1] -0.003 | [2] 0.057 | [3] -0.021 | [4] -0.025 | [5] -0.04

TTC37 (UniProt Q6PGP7)
inactive: [1] -0.08 | [2] 0.044 | [3] 0.16 | [4] -0.3

UBAP2L isoform 1 (UniProt Q14157)
inactive: [1] -0.101 | [2] -0.087

TUBB4B (UniProt P68371)
inactive: [1] 0.001 | [2] 0.03 | [3] 0.018 | [4] 0.042 | [5] 0.049

TRIM44 (UniProt Q96DX7)
UniProt Q96DX7, sequence (Q96DX7 whole entry, looked up): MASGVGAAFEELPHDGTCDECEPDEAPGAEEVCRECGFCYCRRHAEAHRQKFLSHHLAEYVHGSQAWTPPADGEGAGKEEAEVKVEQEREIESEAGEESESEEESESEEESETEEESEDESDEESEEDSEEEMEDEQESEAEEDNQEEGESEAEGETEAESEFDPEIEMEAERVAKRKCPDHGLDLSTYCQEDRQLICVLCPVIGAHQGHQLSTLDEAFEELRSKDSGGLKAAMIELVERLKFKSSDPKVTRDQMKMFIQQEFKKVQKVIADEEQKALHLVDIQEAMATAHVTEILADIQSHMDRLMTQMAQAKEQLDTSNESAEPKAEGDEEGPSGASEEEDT
inactive: [1] 0.096 | [2] -0.126 | [3] -0.061 | [4] -0.031 | [5] 0.083

TNIK isoform 4 (UniProt Q9UKE5)
UniProt Q9UKE5, sequence (Q9UKE5 whole entry, looked up): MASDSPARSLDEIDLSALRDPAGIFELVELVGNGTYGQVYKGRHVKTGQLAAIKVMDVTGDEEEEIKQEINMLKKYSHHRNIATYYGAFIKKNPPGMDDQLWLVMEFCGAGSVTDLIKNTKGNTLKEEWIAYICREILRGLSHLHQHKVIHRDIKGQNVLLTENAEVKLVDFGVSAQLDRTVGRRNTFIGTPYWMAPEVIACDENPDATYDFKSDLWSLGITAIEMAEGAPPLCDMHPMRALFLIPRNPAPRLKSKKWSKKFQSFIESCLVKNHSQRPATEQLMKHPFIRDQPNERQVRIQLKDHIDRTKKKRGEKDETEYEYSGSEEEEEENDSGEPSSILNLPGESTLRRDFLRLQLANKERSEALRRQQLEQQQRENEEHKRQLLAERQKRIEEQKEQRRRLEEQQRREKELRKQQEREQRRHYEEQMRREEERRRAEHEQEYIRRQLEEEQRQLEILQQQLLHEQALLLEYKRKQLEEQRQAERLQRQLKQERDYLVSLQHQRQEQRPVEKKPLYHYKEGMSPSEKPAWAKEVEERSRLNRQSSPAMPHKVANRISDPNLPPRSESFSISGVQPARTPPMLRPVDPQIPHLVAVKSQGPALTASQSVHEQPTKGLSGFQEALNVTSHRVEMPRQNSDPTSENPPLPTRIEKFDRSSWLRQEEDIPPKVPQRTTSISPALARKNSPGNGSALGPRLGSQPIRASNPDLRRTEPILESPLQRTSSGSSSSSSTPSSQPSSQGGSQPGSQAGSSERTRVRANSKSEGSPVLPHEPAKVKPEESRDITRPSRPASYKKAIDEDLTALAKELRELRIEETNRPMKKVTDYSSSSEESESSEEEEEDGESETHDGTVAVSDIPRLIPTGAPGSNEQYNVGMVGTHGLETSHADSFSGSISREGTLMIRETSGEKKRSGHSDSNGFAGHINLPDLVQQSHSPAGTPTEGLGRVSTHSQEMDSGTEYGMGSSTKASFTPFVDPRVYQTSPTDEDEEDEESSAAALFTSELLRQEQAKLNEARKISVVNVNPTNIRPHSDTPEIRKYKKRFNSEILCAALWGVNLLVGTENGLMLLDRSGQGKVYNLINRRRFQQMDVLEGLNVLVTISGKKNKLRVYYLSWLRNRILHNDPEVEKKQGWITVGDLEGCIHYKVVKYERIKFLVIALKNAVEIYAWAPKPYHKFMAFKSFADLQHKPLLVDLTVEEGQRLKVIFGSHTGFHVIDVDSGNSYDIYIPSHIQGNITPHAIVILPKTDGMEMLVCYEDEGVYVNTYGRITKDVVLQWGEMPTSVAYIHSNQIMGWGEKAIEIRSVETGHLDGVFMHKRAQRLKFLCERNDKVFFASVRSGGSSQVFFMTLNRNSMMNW
inactive: [1] 0.015 | [2] -0.002 | [3] -0.017 | [4] -0.032 | [5] -0.076

TMEM70 (UniProt Q9BUB7)
UniProt Q9BUB7, sequence (Q9BUB7 whole entry, looked up): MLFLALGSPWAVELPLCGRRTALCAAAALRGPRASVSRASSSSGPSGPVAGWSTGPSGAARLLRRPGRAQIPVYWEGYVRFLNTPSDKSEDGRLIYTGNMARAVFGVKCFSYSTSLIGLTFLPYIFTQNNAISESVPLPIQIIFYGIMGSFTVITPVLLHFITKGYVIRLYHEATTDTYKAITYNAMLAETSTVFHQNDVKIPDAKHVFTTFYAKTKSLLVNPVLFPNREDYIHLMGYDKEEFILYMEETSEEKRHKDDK
inactive: [1] -0.029 | [2] 0.045 | [3] 0.021 | [4] 0.013 | [5] -0.083

TLK1 isoform 2 (UniProt Q9UKI8)
inactive: [1] 0.005 | [2] -0.02 | [3] -0.026 | [4] -0.025 | [5] -0.072

TMPO (UniProt P42167)
inactive: [1] -0.017 | [2] 0.044 | [3] -0.042 | [4] 0.042 | [5] -0.023

TPM3 (UniProt P06753)
inactive: [1] -0.018 | [2] 0.008 | [3] -0.018 | [4] 0.015 | [5] 0.057
